The list is not random: actives were taken first. Their share in the collection is about 4.2%.
FBA Mtb inh = Mtb FBA enzyme inhibitors, primary screen, biochemical, fluorescence, strain H37Rv; Fructose-bisphosphate aldolase (Mycobacterium tuberculosis (strain ATCC 25618 / H37Rv)), …; purified M. tuberculosis FBA, fluorescence read-out; inhibition, % at 1 µM; 2.3% of 360,000 active; AID 588726, 2011; in the data active = inhibition above about 27%;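 note: 0% = vehicle and 100% = reference inhibitor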
RecA splice inh = Mtb RecA intein splicing inhibitors, primary screen, biochemical, fluorescence, HTS; 0.75% of 290,000 active; inhibition, % (no concentration beside the values); cell-free RecA intein splicing; AID 2221, 2009; in the data active = inhibition above about 30%;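 note: 0% = vehicle wells and 100% = reference inhibitor control wells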
Target sequence (P9WHJ3 whole entry, looked up, canonical isoform): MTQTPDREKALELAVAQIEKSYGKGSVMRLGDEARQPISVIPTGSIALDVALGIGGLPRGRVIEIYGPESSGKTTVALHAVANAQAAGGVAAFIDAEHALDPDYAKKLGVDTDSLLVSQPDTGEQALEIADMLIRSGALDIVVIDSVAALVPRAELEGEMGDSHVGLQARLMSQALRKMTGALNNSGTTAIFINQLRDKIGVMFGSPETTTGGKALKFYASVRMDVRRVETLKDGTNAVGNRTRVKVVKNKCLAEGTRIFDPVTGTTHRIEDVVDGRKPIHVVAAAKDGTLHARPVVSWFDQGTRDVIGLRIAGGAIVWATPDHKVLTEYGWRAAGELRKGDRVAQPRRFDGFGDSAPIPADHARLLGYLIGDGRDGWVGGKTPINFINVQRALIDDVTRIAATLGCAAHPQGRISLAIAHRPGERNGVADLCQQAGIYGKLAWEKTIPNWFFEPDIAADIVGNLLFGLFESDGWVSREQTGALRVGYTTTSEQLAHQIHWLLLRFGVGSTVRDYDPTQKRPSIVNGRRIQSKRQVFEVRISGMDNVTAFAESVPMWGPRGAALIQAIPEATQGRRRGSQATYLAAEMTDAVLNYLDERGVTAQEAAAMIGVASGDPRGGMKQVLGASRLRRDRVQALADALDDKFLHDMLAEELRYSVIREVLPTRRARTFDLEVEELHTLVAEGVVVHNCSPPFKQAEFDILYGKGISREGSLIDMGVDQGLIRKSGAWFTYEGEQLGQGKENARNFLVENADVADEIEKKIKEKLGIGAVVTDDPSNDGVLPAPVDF
CCHF vOTU inh-1 = CCHFV vOTU protease inhibitors, primary screen, biochemical, Pep-AMC substrate, fluorescence; Crimean-Congo hemorrhagic fever virus L polyprotein viral ovarian tumor (vOTU) protease …; inhibition, % at 11.5 µM; 0.55% of 370,000 active; AID 651958, 2012; note: 0% = vehicle wells with enzyme and 100% = no enzyme wells
Mtb bLac sens = beta-lactam sensitization of Mtb H37Rv, H37Rv. 0.27% of 330,000 active. inhibition, % at 25 µM. M. tuberculosis H37Rv growth with meropenem, percent inhibition. AID 434955, 2010; call rule not given here;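 note: growth measured after seven days incubation then overnight dye step; 0% = bacteria only wells and 100% = bacteria with antibiotic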
GDH-TPI counter = GDH-TPI coupling enzyme inhibitors, primary screen, artefact control for M. tuberculosis FBA inhibitor project, biochemical, absorbance, full deck. inhibition, % at 4.8 µM. AID 588335, 2011. GDH-TPI coupled enzyme counterscreen, NADH absorbance. 1.2% of 360,000 active;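 note: 0% = DMSO wells and 100% = wells lacking the enzyme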
CCHF vOTU inh-2 = CCHFV vOTU protease inhibitors, confirmation, biochemical, Pep-AMC substrate, fluorescence. inhibition, % at 11.5 µM. Recombinant CCHFV vOTU. shares compounds with CCHF vOTU inh-1. 17% of 1,900 active
* = called active by the depositor; · = no result shown. Cut-off read from the data, not from the text of the source, unless noted: active = inhibition above about 30%; inactive = the rest.

SMILES	FBA Mtb inh	RecA splice inh	CCHF vOTU inh-1	Mtb bLac sens	GDH-TPI counter	CCHF vOTU inh-2
O=C(O)c1cccc(C(=O)O)c1Br	2.8	-1.7	4.3	-3.6	1.8	·
Cc1ccccc1-c1nc(CS(=O)(=O)CC(=O)NCCc2ccccc2)c(C)o1	-0.1	-1.0	39.1*	-9.1	5.0	-5.0
CCCCCCCCN1C(=O)[C@@H](CC(=O)NCc2ccc(C)o2)C[C@@]2(C(=O)OC)C1=C[C@H](C(C)C)O[C@@H]2C1CC1	·	·	29.9*	·	·	26.5
CCOC(=O)C1(Cc2ccccc2)CCN(Cc2cccc(C#N)c2)CC1	·	·	-1.4	·	·	·
O=[N+]([O-])c1cc(S(=O)(=O)c2ccc(O)c([N+](=O)[O-])c2)ccc1O	-3.1	6.2	43.0*	2.5	-5.6	5.3
O=C(N/N=C/c1c[nH]c2ccccc12)c1ccc(Br)cc1	4.3	-0.5	10.9	-4.8	19.9	·
Cc1nn(-c2ccccc2)c(C)c1/C=N/NC(=O)c1cc(O)cc(O)c1	1.9	-3.4	12.6	-14.9	6.6	·
COCc1cccc(-c2cc(C(=O)OC)c3n(c2=O)CCC3)c1	·	·	-2.5	·	·	·
CCOC(=O)[C@@]12CCCC=C1N(CCc1ccc(Cl)cc1)C(=O)[C@H]2CC(=O)N1CCN(C(=O)c2ccco2)CC1	·	·	7.5	·	·	·
COc1cc(/C=C2/C(=O)N(c3ccc(C(=O)O)cc3)N=C2C)cc(OC)c1O	-1.7	2.1	67.2*	4.7	17.2	-13.6
Cc1cc(C)n(CC(=O)N2CCc3ccccc32)c(=O)c1C#N	0.9	1.1	-9.7	-3.2	2.2	·
O=C(CSc1nnc(-c2ccccc2)n1Cc1ccco1)Nc1ccc(OCc2ccccc2)cc1	·	·	31.7*	·	·	-6.5
CCS(=O)(=O)c1ccc(O)c(NC(=O)c2cc(-c3ccccn3)nc3ccccc23)c1	3.1	·	32.0*	5.7	7.6	-16.8
O=C(C1CCCN1S(=O)(=O)c1ccccc1[N+](=O)[O-])N1CCc2ccccc2C1 (stereo unspecified)	·	·	-2.5	·	·	·
O=C(O)c1ccc(NC2=C/C(=N/S(=O)(=O)c3cccs3)c3ccccc3C2=O)cc1	-6.3	·	110.1*	·	17.7	104.8*
Cc1nc2ccccc2c(=O)n1CCc1ccccc1	2.2	0.6	-2.4	1.5	-2.5	·
O=C(N/N=C/c1ccccc1[N+](=O)[O-])c1ccc2c(c1)OCCO2	2.9	-0.5	-5.3	8.2	6.3	·
CC(=O)N1CCN(c2ccc(N)cc2)CC1	-4.4	·	38.2*	-5.1	3.5	-15.3
O=C(Nc1cccc(C(=O)O)c1)Nc1cccc2ccccc12	4.8	-2.0	6.8	8.1	3.9	·
Cc1ccc(Nc2ncnc3c2oc2ccccc23)cc1	5.9	-1.5	-2.7	5.6	20.9	·
CCSC1=N/C(=C\c2ccccc2)C(=O)N1c1ccc(OC)cc1	-4.3	-11.0	30.2*	1.9	14.8	-11.4
CCCCCCCCN1C(=O)[C@@H](CC(=O)NCc2ccccc2)C[C@@]2(C(=O)OC)C1=C[C@H](C(C)C)O[C@@H]2C1CC1	·	·	39.0*	·	·	11.9
COc1cc(NCCCNC(C)C)c2nccc(C)c2c1	-1.9	·	56.8*	·	5.1	28.6
Nc1cc2cccnc2cc1Cl	-3.4	·	39.2*	·	12.3	7.8
CCOC(=O)N(C)c1c(CC)nc2c(OCCC3CCCCC3)cccn12	3.3	·	30.4*	·	-5.8	5.6
SMILES	FBA Mtb inh	RecA splice inh	CCHF vOTU inh-1	Mtb bLac sens	GDH-TPI counter	CCHF vOTU inh-2
COC(=O)CCCC1=CC2=C(c3ccccc3)C(=O)C(C)(OC(=O)C3CCCC3)C(=O)C2=CN1C1CCCCC1 (stereo unspecified)	-0.2	12.4	33.0*	-4.2	16.7	22.4
O=[N+]([O-])c1cc(Br)c2c(c1)CCN2	-9.7	·	30.4*	·	12.4	0.7
CC(C)(C)OC(=O)/C=C/[C@@H](CC1CCCC1)Sc1ccc(C(C)(C)C)cc1	·	·	10.4	·	·	·
O=C(CCCC(=O)NC1CCCC1)NC1CCCC1	1.0	2.4	30.8*	-5.6	6.4	-16.5
C=CCN1[C@H](CO)[C@H](c2ccc(C#CC3(O)CCCC3)cc2)[C@@H]1C#N	·	·	1.7	·	·	·
CSc1ccc(/C=C(/NC(=O)c2ccco2)C(=O)N2CCOCC2)cc1	-4.8	0.9	30.0*	-2.2	14.2	-14.7
O=C(CCn1nnc2ccccc21)N1CCN(c2ccccc2F)CC1	·	·	1.1	·	·	·
Cc1ccc([C@@H]2CC=C(C(=O)O)[C@H](c3ccc(Cl)cc3)N2S(=O)(=O)c2ccccc2C)cc1	3.2	·	33.3*	4.8	0.0	0.1
CCOC(=O)c1oc2c(c1C)/C(=N/O)CCC2	3.9	0.0	32.7*	-10.9	2.0	-7.1
CCC(C)CNC(=O)c1cn(C(C)c2ccccc2)nn1 (stereo unspecified)	·	·	-3.1	·	·	·
CCN(CC)C(=O)[C@H]1C[C@H](CC(=O)NCC23CC4CC(CC(C4)C2)C3)C(=O)N2CCc3c([nH]c4cc(-c5ccco5)ccc34)[C@]12C	-0.8	·	-8.8	·	-2.1	·
O=C1c2ccccc2C(=O)c2c1cccc2N1CCCC1	-1.7	15.9	74.9*	25.0	13.9	-5.3
COc1ccc(OC)c(S(=O)(=O)NCC2CCN(C(=O)C(=O)c3cccs3)CC2)c1	·	·	7.0	·	·	·
Fc1ccccc1-c1nc2ccccc2[nH]1	23.7	2.2	-6.9	1.0	-3.3	·
O=C1CCCC2=C1C(c1ccc(O)c(O)c1)Nc1ccc3ccccc3c12 (stereo unspecified)	1.9	-5.3	-12.7	8.8	14.5	·
COC(=O)c1cc2c(c3c4cc(OC)ccc4n(S(=O)(=O)c4cccc(C)c4)c13)C(=O)N(Cc1ccc(N(C)C)cc1)C2	·	·	2.7	·	·	·
Nc1cc(S(=O)(=O)O)cc([N+](=O)[O-])c1O	-0.9	-3.4	31.4*	4.2	-10.4	9.2
CC(C)c1cc(C(C)C)c(S(=O)(=O)NCC(=O)N2CCN(c3ncccn3)CC2)c(C(C)C)c1	·	·	17.5	·	·	·
CCOc1ccc2noc3c2c1C(=O)c1ccccc1-3	-5.9	10.4	86.6*	5.4	-2.4	36.7*
COc1cc(/C=N/NC(=O)c2ccncc2)cc2c1OCO2	-1.3	-1.8	5.5	98.1	16.6	·
Nc1ccc2cc3ccc(N)cc3nc2c1	·	·	52.9*	·	·	29.7*
